Screening results as filed in PubChem.
Only a selection was taken, and hits are over-represented in it overall.
Pf apPOL inh = Pf-apPOL inhibitors, biochemical, fluorescence. Plasmodium falciparum apicoplast DNA polymerase (apPOL). Recombinant Pf-apPOL, molecular beacon fluorescence, 1.5 h. inhibition, % at 10 µM. hit rate 0.25% among 210,000. AID 1794808, 2022
mHTT-CaM PPI inh = mutant huntingtin-calmodulin interaction inhibitors – biochemical, AlphaScreen, primary screen | P42858 | AlphaScreen His-mHTT/GST-CaM binding, luminescence | inhibition, % at 15 µM | hit rate 3.6% among 190,000 | AID 1671202, 2021;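 note: 0% = both proteins with DMSO and 100% = one protein alone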
* marks the source's active call; other numbers are inactive results; i = inactive; / = no result given; ! = not confirmed by another sample. Cut-off read from the data, not from the text of the source: active = inhibition above about 50%; inactive = the rest.

SMILES	Pf apPOL inh	mHTT-CaM PPI inh
Cc1ccc2n1CCN(C(=O)Nc1ccc(F)c(Cl)c1)C2C(C)C (stereo not drawn)	-8	62*
COc1ccc(S(=O)(=O)N=C2C=C(Nc3ccc(C)cc3)C(=O)c3ccccc32)cc1	-3	75*
Cc1nc(SC2CCCCC2=O)c(C#N)c(-c2cccs2)c1C(=O)Nc1ccccc1 (stereo not drawn)	3	5
Cc1cccc(CNC(=O)c2nn(C)c3c2CN(C(=O)c2cccc(Cl)c2)CC3)c1	-9	76*
CCN(CC)c1ccc(/C=C2\C(=O)c3ccc(C(=O)O)cc3C2=O)cc1	1	62*
CC(=O)c1cc(C#N)c(SCC(=O)c2ccc(Cl)cc2)nc1C	4	-6
COc1cccc(-c2nc(C3CCN(C(=O)c4cccc(F)c4)CC3)no2)c1	6	-7
Cc1noc(-c2ccncc2)c1C(=O)NCc1cccc2ccccc12	-3	-4
CC(C)(C)n1nc2c(c1NC(=O)C13CC4CC(CC(C4)C1)C3)CSC2	-2	-2
O=C(Nc1ccccc1C(F)(F)F)N1CCC2(CC1)Nc1cc(F)ccc1-n1cccc12	5	37
O=[N+]([O-])c1ccc(CSc2cccc3cccnc23)cc1	-5	63*!
O=S(=O)(NCC(O)c1ccccc1)c1cc(Cl)sc1Cl (stereo not drawn)	-6	/
CCCC1CCC2(CCCN2CCOC(=O)Nc2cccc(Cl)c2)CC1 (stereo not drawn)	-7	95*
c1ccc(Cn2c(-c3ccccc3)csc2=Nc2ccccc2)cc1	/	-2
Cc1ccccc1N=c1scc(-c2ccccc2)n1Cc1ccco1	0	73*
O=C(Nc1c(Cl)cc(Cl)c2cccnc12)c1ccco1	-4	4
Cc1c(C)c(C)c(C(C)O)c(C)c1C (stereo not drawn)	-2	/
Fc1cccc(CN2CCc3nc(N4CCN(c5ccccc5F)CC4)ncc3C2)c1	3	3
Cc1ccc(S(=O)(=O)N2CCC(=O)N(C(COC(=O)Nc3ccccc3)Cc3ccccc3)CC2)cc1 (stereo not drawn)	-10	2
Cc1ccc(S(=O)(=O)N2CCc3nc(NC(=O)c4ccco4)sc3C2)cc1	0	21
Nc1nnc(SCC(=O)Nc2ccc3c(c2)OCO3)s1	-10	/
COc1ccc([C@H]2CN(c3ccc(OC)cc3)C(=O)[C@@H]2CC(=O)Nc2ccc(Br)cc2)cc1	-4	55*
Cc1cccc(N2CCN(C(=O)c3ccc4c(c3)N(C)C3CCCCN3C4=O)CC2)c1 (stereo not drawn)	-1	2
COc1cc2c(cc1OC)C(COc1ccccc1OC)N(C(=O)C(C)C)CC2 (stereo not drawn)	0	9
Oc1ccccc1N=Cc1c(Cl)cccc1Cl	-5	12
SMILES	Pf apPOL inh	mHTT-CaM PPI inh
O=C(NC1CC1)c1cc2n(n1)CCCN(Cc1ccccc1)C2=O	0	-6
O=S1(=O)N[C@H](Cc2ccccc2)COc2cccc(F)c21	-2	-3
Cc1ccc(C2=NN(C(=O)CN3CCOCC3)C(c3ccc(F)cc3)C2)cc1 (stereo not drawn)	-6	28
COc1ccc(NC2=CC(=NS(=O)(=O)c3ccc(C)cc3)c3ccccc3C2=O)cc1	-5	46
CN(C)C1=C(Nc2cccc(Cl)c2)C(=O)c2ccccc2C1=O	-4	57*
COc1ccc(C(CC(=O)N2CCCC2)c2c(OC)cc(OC)c3c(-c4ccccc4)cc(=O)oc23)cc1 (stereo not drawn)	16	81*
O=C(O)C(Cc1ccccc1)N1C(=O)C2C3C=CC(C4CC34)C2C1=O (stereo not drawn)	-3	-2
Nc1[nH]ncc1C(=O)Nc1ccccc1	3	3
CC(=O)c1cccc(N2CN=c3s/c(=C\c4cccc(Br)c4)c(=O)n3C2)c1	-8	6
C=CCNC(=O)CN(c1ccc(F)cc1)S(=O)(=O)c1ccccc1	-8	-2
CC(=O)N1CCN(c2nc(-c3ccccc3)c3cc(Br)ccc3n2)CC1	2	-25
Cc1cccc(OCC(=O)NN)c1	-7	2
COc1ncc(C(=O)N2CCN(c3cc(Cl)ccc3C)CC2)cn1	0	38
CC(=O)c1cc(C#N)c(SCC(=O)c2ccc(O)c(O)c2)nc1C	10	88*
CCC(=O)N1CCc2cn(C)c3cccc(c23)C1	-4	6
Cc1cc(C2C(C#N)=C(N)N(c3cccnc3)C3=C2C(=O)CC(c2ccccc2)C3)c(C)s1 (stereo not drawn)	-6	58*
CC(C)C(=O)N1c2ccccc2NC2=C(C(=O)CC(C)(C)C2)C1c1ccc(Br)s1 (stereo not drawn)	-3	46
CCOC(=O)c1oc2cc(OCC#N)ccc2c(=O)c1-c1ccc(Br)cc1	-6	-5
CC1C[N+](C)(CC(O)COc2ccc(C(C)(C)CC(C)(C)C)cc2)CC(C)O1 (stereo not drawn)	-2	52*
Cc1ccccc1C(=O)N1CCCCC1CCN1CCCCCC1 (stereo not drawn)	-8	-5
CNc1ccc(OC)c2c1C(=O)c1ccccc1C2=O	-82	82*
CCc1ccccc1NC(=O)c1cccc(Cl)c1Cl	-8	-5
CC(C)C[C@@H](CSc1ccc(Br)cc1)N1CCN(CCc2ccccc2)CCC1=O	-5	19
O=C(O)c1ccc(-n2c(/C=C/c3ccc([N+](=O)[O-])cc3)nc3ccccc3c2=O)cc1	-5	-6
COc1ccc(NC(=O)c2ccccc2SCc2ccc(F)cc2)cc1OC	-6	13
SMILES	Pf apPOL inh	mHTT-CaM PPI inh
O=C(CC1Sc2ccccc2NC1=O)NNC(=O)c1cc(C(F)(F)F)cc(C(F)(F)F)c1 (stereo not drawn)	58*	/
O=C(c1ccccc1)N1CCC2(CC1)NC(=O)N(Cc1ccccc1Cl)C2=O	-3	9
CC1(C)CC(=O)C2=C(C1)Nc1nc(SCc3ccccc3F)[nH]c(=O)c1C2c1ccc(O)cc1 (stereo not drawn)	1	46
CC12CCC3C(CCC4CCCCC43C)C1CCC2N (stereo not drawn)	-1	100*
O=C(Nc1nnc(C2CC2)o1)c1ccc(S(=O)(=O)N2CCCc3ccccc32)cc1	-116	67*!
O=C(CCN1CCCC1)Nc1cccc(Br)c1	-3	-4
CC(=O)N1CCN(CC(=O)N2N=C(c3ccccc3)CC2c2ccc(C)cc2)CC1 (stereo not drawn)	-5	64*
Cc1ccc(-c2c(C(=O)NCc3ccccc3)oc(=O)c3ccccc23)cc1	3	-5
COc1ccc(N2C(=O)C3CCCN3C2c2ccc(C)cc2)cc1 (stereo not drawn)	-3	-9
Cc1ccc(-c2csc(Nc3ccc(F)cc3)n2)cc1	-2	35
COCCNc1nc(Nc2ccc(C)c(C)c2)c2nccnc2n1	-4	8
CCN1C(=O)/C(=C2\C=Cc3ccccc3N2CC)SC1=Nc1ccc(OC)cc1	1	55*
CC12C=CC3(CN(CCCN4CCOCC4)C(=O)C3C1C(=O)O)O2 (stereo not drawn)	-10	1
CC(=O)Nc1ccc2cccc(O)c2n1	-4	100*
N/C(=N\OS(=O)(=O)c1ccc(Cl)cc1)c1cccnc1	2	i
CC(C)(C)C(=O)N1CCCC2(CC(c3ccccc3)=CO2)C1 (stereo not drawn)	-9	-11
N#CCC[C@H]1CC[C@]2(CCCN(Cc3ccc(Br)cc3)C2)O1	-9	89*
COc1ccc(-n2cc(C(=O)N3CCN(c4ccccc4F)CC3)c3ccccc3c2=O)cc1	-4	42
O=C(c1ccsc1)N1CC(n2cc(-c3ccccc3)nn2)C1	-6	2
